The nature of assay [1]: A CellTox Green Cytotoxicity Assay to monitor cytotoxicity in HEK293 cells - 40 hour (AID 1224871). Note: nearly all actives have a fitted effect of over 45% in size. Note: potency is the fitted concentration of half-maximal effect. The procedure, abridged: (§1)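 Nonlytic real-time cytotoxicity: HEK293 + CellTox Green reagent plated, 5 h preincubation, pintool compound addition (23 nL in DMSO), 37 C for 40 h, fluorescence measured at successive time points.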
Assay [2] in a line: qHTS RealTime-Glo MT Cell Viability Assay in HEK293 cells - 16 hour (AID 1224872). Note: top concentration of the series differs between compounds; nearly all actives have a fitted effect of over 50% in size. In short, it runs like this: (§2)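 HEK293 cells seeded with NanoLuc/prosubstrate reagent, rested 5 h at 37 C, then dosed and kept at 37 C up to 40 h. Nonlytic real-time luminescence from viable cells read at 0, 8, 16, 24, 32 and 40 h.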
Assay [3] is described as follows: qHTS RealTime-Glo MT Cell Viability Assay in HepG2 cells - 8 hour (AID 1224873). Note: nearly all actives have a fitted effect of over 55% in size. The procedure, abridged: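 Real-time viability: cells seeded at 600 per well together with NanoLuc and cell-permeant prosubstrate, compounds added after 5 h incubation. Luminescence tracked at 0, 8, 16, 24, 32 and 40 h of exposure.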
Assay [4] can be described thus: qHTS RealTime-Glo MT Cell Viability Assay in HEK293 cells - 40 hour (AID 1224874). Note: nearly all actives have a fitted effect of over 50% in size. The settings on record: RealTime-Glo luminescence; max response: stronger effect = lower value. In short, it runs like this:
(§3)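 Cells were seeded together with NanoLuc luciferase and a prosubstrate that viable cells reduce to a luciferase substrate. After a 5 h incubation at 37 C/5% CO2, compounds were added and luminescence was measured repeatedly during 40 h of treatment.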

Assay [5] can be described thus: A CellTox Green Cytotoxicity Assay to monitor cytotoxicity in HEK293 cells - 24 hour (AID 1224875). Note: series mostly up to about 77 µM; nearly all actives have a fitted effect of over 45% in size. In short, it runs like this: as §1
Assay [6] is described as follows: A CellTox Green Cytotoxicity Assay to monitor cytotoxicity in HepG2 cells - 16 hour (AID 1224876). Note: nearly all actives have a fitted effect of over 45% in size. In short, it runs like this:
(§4)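 Read-out is fluorescence of a cyanine dye excluded from live cells that stains DNA of dead HepG2 cells, with signal proportional to cytotoxicity. Plates were read at 0, 8, 16, 24, 32 and 40 h after compound addition.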

A short description of assay [7]: qHTS RealTime-Glo MT Cell Viability Assay in HepG2 cells - 32 hour (AID 1224877). Note: nearly all actives have a fitted effect of over 55% in size. The procedure, abridged:
(§5)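 HepG2 cells (600/well) were dispensed with RealTime-Glo reagents, incubated 5 h at 37 °C, then treated with compounds in DMSO for up to 40 h. Nonlytic NanoLuc luminescence reflecting viable cells was read at each stated time point.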

Assay [8] in a line: A CellTox Green Cytotoxicity Assay to monitor cytotoxicity in HepG2 cells - 24 hour (AID 1224878). Note: nearly all actives have a fitted effect of over 45% in size. The procedure, abridged: as §4
Assay [9] can be described thus: A CellTox Green Cytotoxicity Assay to monitor cytotoxicity in HepG2 cells - 40 hour (AID 1224879). Note: nearly all actives have a fitted effect of over 40% in size. In short, it runs like this: as §4
Assay [10] is described as follows: qHTS RealTime-Glo MT Cell Viability Assay in HEK293 cells - 0 hour (AID 1224880). In short, it runs like this: as §3
Assay [11] in a line: A CellTox Green Cytotoxicity Assay to monitor cytotoxicity in HepG2 cells - 0 hour (AID 1224882). Note: nearly all actives have a fitted effect of over 35% in size. The procedure, abridged:
as §4

Assay [12] is described as follows: A CellTox Green Cytotoxicity Assay to monitor cytotoxicity in HepG2 cells - 32 hour (AID 1224883). Note: nearly all actives have a fitted effect of over 50% in size. The procedure, abridged:
as §4

Assay [13] in a line: A CellTox Green Cytotoxicity Assay to monitor cytotoxicity in HEK293 cells - 8 hour (AID 1224884). Note: nearly all actives have a fitted effect of over 35% in size. In short, it runs like this: as §1
Assay [14] is described as follows: qHTS RealTime-Glo MT Cell Viability Assay in HepG2 cells - 16 hour (AID 1224885). Note: nearly all actives have a fitted effect of over 50% in size. The procedure, abridged: as §5
The nature of assay [15]: qHTS RealTime-Glo MT Cell Viability Assay in HEK293 cells - 24 hour (AID 1224886). The procedure, abridged:
as §2

The nature of assay [16]: A CellTox Green Cytotoxicity Assay to monitor cytotoxicity in HEK293 cells - 16 hour (AID 1224888). Note: nearly all actives have a fitted effect of over 35% in size. In short, it runs like this:
as §1

Assay [17] can be described thus: qHTS RealTime-Glo MT Cell Viability Assay in HepG2 cells - 0 hour (AID 1224889). Note: nearly all actives have a fitted effect of over 50% in size. In short, it runs like this:
as §5

A short description of assay [18]: A CellTox Green Cytotoxicity Assay to monitor cytotoxicity in HepG2 cells - 8 hour (AID 1224890). Note: nearly all actives have a fitted effect of over 45% in size. The procedure, abridged:
as §4

Assay [19] in a line: qHTS RealTime-Glo MT Cell Viability Assay in HEK293 cells - 8 hour (AID 1224887). In short, it runs like this:
as §3

This is an account of results in PubChem BioAssay (Tox21).

Values joined by “and” are separate entries in the source; they are usually repeats but may differ in a detail not shown here. Identical values can stand only once. Inconclusive results are not listed. A structure can be active in one record and inactive in another. Active and inactive are the calls of the source. Calls come from the whole dose curve; as a rule, active = well fitted curve in the direction sought with a large enough effect in the repeat runs; inconclusive = weak or mixed curves; inactive = no such curve, though single readings can be large; an effect the other way counts as inactive or inconclusive.
% is set by controls: 0 for no effect and ±100 for the full control effect.

On to `NC(=O)NO`, for which the Potency result in assay [1], in assay [2], in assay [5], in [6], in assay [8] and in assay [9] was “inactive” in each case. Besides, the Potency entry in assay [10], in [11], in [12], in assay [13], in [14] and in [15] was “inactive” each time. In addition, the Potency result in assay [16], in [17] and in [18] was “inactive” in each case. Moreover, the compound was called inactive in assay [3] and in assay [7]. Further, the max response in [4] is 19.8% (inactive) and 1.62% (inactive).

In the case of `C=C(C)C(N)=O`, the Potency result in assay [1], in assay [2], in [5], in assay [6], in assay [8] and in assay [9] was “inactive” each time. Besides, the Potency entry in assay [10], in assay [11], in [12], in [13], in assay [14] and in assay [15] was “inactive” throughout. For the same compound, the Potency entry in assay [16], in [17] and in [18] was “inactive” in each case. Also, the outcome in assay [3] and in [7] was inactive. In assay [4], the max response is 4.84% (inactive) and 13.1% (inactive).

Consider `COC(=O)c1ccc(O)cc1`, for which the Potency entry in assay [1], in assay [5], in assay [6], in assay [8], in [9] and in assay [11] was “inactive” in each case. For the same compound, the Potency result in [12], in [13], in assay [16] and in [18] was “inactive” throughout.

`O=C(O)Cc1cccc2ccccc12`: the Potency entry in assay [1], in assay [2], in [5], in assay [6], in [8] and in assay [9] was “inactive” each time. Also, the Potency result in assay [10], in [11], in assay [12], in assay [13], in [14] and in assay [15] was “inactive” throughout. For the same compound, the Potency entry in [16], in assay [17] and in assay [18] was “inactive” each time. The result in [3] and in assay [7] was inactive. Further, the max response in assay [4] is 0.279% (inactive) and 2.27% (inactive) and -0.352% (inactive).

In the case of `Cc1cccc(Nc2cc(Cl)nc(SCC(=O)O)n2)c1C`, the Potency result in assay [1], in assay [2], in assay [5], in assay [6], in assay [8] and in assay [9] was “inactive” in each case. Besides, the Potency result in [10], in assay [11], in assay [12], in assay [13], in [14] and in [15] was “inactive” throughout. The Potency result in assay [19], in assay [16], in assay [17] and in [18] was “inactive” each time. For the same compound, the compound was classed as inactive in assay [3] and in [7]. Besides, the max response in assay [4] was -8.11% (inactive) and -6.81% (inactive) and -0.208% (inactive).

For `c1ccc2[nH]c(-c3cscn3)nc2c1`, the Potency result in [1], in assay [5], in assay [6], in [8], in assay [9] and in assay [10] was “inactive” each time. For the same compound, the Potency entry in assay [11], in [12], in [13], in assay [14], in [15] and in [19] was “inactive” throughout. For the same compound, the Potency entry in assay [16], in [17] and in assay [18] was “inactive” in each case. For the same compound, the compound was classed as inactive in [3] and in [7]. In [4], the max response was -21.8% (inactive).

As for `C/C=C/c1ccc(O)c(OC)c1`, the Potency entry in assay [1], in [2], in assay [5], in assay [6], in [8] and in assay [9] was “inactive” throughout. For the same compound, the Potency entry in assay [10], in assay [11], in [12], in [13], in assay [14] and in assay [15] was “inactive” each time. In addition, the Potency result in assay [16], in assay [17] and in [18] was “inactive” in each case. In addition, the compound was classed as inactive in assay [3] and in assay [7]. Also, the max response in [4] was -5.09% (inactive) and 1.37% (inactive) and 1.68% (inactive).

On to `CC(C)=CCC/C(C)=C/CO`, for which the Potency result in assay [1], in [2], in assay [5], in [6], in assay [8] and in assay [9] was “inactive” each time. The Potency entry in [10], in [11], in [12], in [13], in assay [14] and in assay [15] was “inactive” each time. The Potency entry in [19], in [16], in assay [17] and in assay [18] was “inactive” throughout. For the same compound, the call in [3] and in assay [7] was inactive. The max response in assay [4] is 7.58% (inactive) and 13.8% (inactive) and -0.309% (inactive).

As for `C[C@]12CC[C@@H]3c4ccc(O)cc4CC[C@H]3[C@@H]1CCC2=O`, the Potency in [1] was 49 µM (active) and inactive. The Potency entry in assay [2], in [5], in [6], in assay [8], in assay [9] and in assay [10] was “inactive” throughout. Besides, the Potency entry in [11], in assay [12], in assay [13], in assay [14], in assay [15] and in assay [19] was “inactive” in each case. The Potency result in [16], in [17] and in assay [18] was “inactive” each time. In addition, the call in assay [3] and in assay [7] was inactive.

As for `Cc1cnc(NC(=O)C2=C(O)c3ccccc3S(=O)(=O)N2C)s1`, the Potency result in [1], in assay [2], in [5], in assay [6], in assay [8] and in [9] was “inactive” in each case. In addition, the Potency entry in assay [10], in assay [11], in [12], in assay [13], in assay [14] and in assay [15] was “inactive” each time. The Potency result in assay [16], in assay [17] and in [18] was “inactive” each time. In addition, the call in [3] and in assay [7] was inactive. In [4], the max response is 6.82% (inactive) and -5.33% (inactive) and 4.88% (inactive).
